# Reference: a collection of fitness landscapes (doi:10.1016/j.celrep.2020.107928)
# The full ranking holds about 81,000 sequences; the median of “one-hybrid fitness for binding parS DNA” is about -0.17, and the highest 2% start at about 0.51. The sample as a whole holds a higher share of the highest values than the screen did.
# B1: Caulobacter ParB omega fusion; a variant is named by its letters at X, in order, B8GW30 (parent)
# chain: MESVVVGEPGMSEGRRGLGRGLSALLGEVDAAPAQAPGEQLGGSREAPIEILQRNPDQPRRTFREEDLEDLSNSIREKGVLQPILVRPSPDTAGEYQIVAGERAWRAAQRAGLKTVPIMVRELDDLAVLEIGIIENVQRADLNVLEEALSYKVLMEKFERTQENIAQTIGKSXSHVANXMRLLXLPDEVQSYLVSGELTAXHARAIAAAADPVALAKQIIEGGLSVRETEALARKAPNLSAGKSKGGRPPRVKDTDTQALESDLSSVLGLDVSIDHRGSTGTLTITYATLEQLDDLCNRLTRGI
# Variants of: B1
# Test: one-hybrid fitness for binding parS DNA (scaled: cognate 1, non-cognate 0); higher = stronger binding
# Details: with parS DNA site
# How it was run: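 Fitness here means the log change in variant-to-wild-type read ratio between plasmids sequenced before and after selection. That scale was set so cognate equals 1 and non-cognate equals 0. The selection was a bacterial one-hybrid screen of Caulobacter ParB libraries, four specificity codons randomised, in E. coli USO carrying a HIS3 reporter with the site 19 bp from the promoter, grown 48 hours at 37°C on M9-minus-histidine with 0.1 mM IPTG and 5 mM 3-AT.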
row,Variant,one-hybrid fitness for binding parS DNA
1,WNTN,≤ 0.2
2,RKGT,0.764
3,RKQP,≤ 0.2
4,RKDK,≤ 0.2
5,RKQH,≤ 0.2
6,RKDY,0.38
7,RKRQ,≤ 0.2
8,RKGM,0.262
9,RKDT,0.832
10,RKRR,≤ 0.2
11,RKGQ,≤ 0.2
12,RKQT,0.729
13,RKRT,0.658
14,TDGD,≤ 0.2
15,RCPL,≤ 0.2
16,WHLG,≤ 0.2
17,CRRN,≤ 0.2
18,ITGW,≤ 0.2
19,RLNK,≤ 0.2
20,RLDF,0.229
21,RLNC,0.94
22,RLDC,0.938
23,RLNE,≤ 0.2

row,Variant,one-hybrid fitness for binding parS DNA
1,RLDQ,≤ 0.2
2,TYDG,≤ 0.2
3,RNWT,0.535
4,RNRR,≤ 0.2
5,RNYT,0.66
6,RNIT,0.427
7,RNSY,0.399
8,RNWY,0.275
9,RNSM,0.238
10,RNRT,0.786
11,RNST,0.746
12,RNPT,0.307
13,RNRM,0.345
14,RNWF,≤ 0.2
15,QFRW,≤ 0.2
16,LVVI,≤ 0.2
17,PETN,≤ 0.2
18,YEDL,≤ 0.2
19,KWKD,≤ 0.2
20,VTLP,≤ 0.2
21,HAAI,≤ 0.2
22,PKVP,≤ 0.2
23,RNQR,≤ 0.2

row,Variant,one-hybrid fitness for binding parS DNA
1,RNLH,≤ 0.2
2,RNQM,0.228
3,RNQT,0.74
4,RNGR,≤ 0.2
5,RNLT,0.683
6,RNHT,0.723
7,RNGT,0.696
8,RNGY,0.306
9,RNLP,≤ 0.2
10,RNHD,≤ 0.2
11,RNHN,0.346
12,QRGN,≤ 0.2
13,GVHD,≤ 0.2
14,VTSQ,≤ 0.2
15,MGWS,≤ 0.2
16,QCRG,≤ 0.2
17,QHQC,≤ 0.2
18,LAPW,≤ 0.2
19,HMRI,≤ 0.2
20,VDML,≤ 0.2
21,HQSC,≤ 0.2
22,DSFI,≤ 0.2
23,LCFF,≤ 0.2

row,Variant,one-hybrid fitness for binding parS DNA
1,ETSR,≤ 0.2
2,RNCM,≤ 0.2
3,RNCT,0.612
4,RNCQ,≤ 0.2
5,QRCF,≤ 0.2
6,DGSS,≤ 0.2
7,YRDA,≤ 0.2
8,AKTQ,≤ 0.2
9,RRIQ,≤ 0.2
10,RRPC,0.796
11,RRIY,0.332
12,RRIC,0.71
13,RRPM,0.215
14,SLCD,≤ 0.2
15,HGNW,≤ 0.2
16,EVCS,≤ 0.2
17,LNAY,≤ 0.2
18,AANM,≤ 0.2
19,ILWI,≤ 0.2
20,ALYC,≤ 0.2
21,DAAA,≤ 0.2
22,RAAA,0.592
23,NAAA,≤ 0.2

row,Variant,one-hybrid fitness for binding parS DNA
1,RAFA,0.624
2,NQKR,≤ 0.2
3,LMTS,≤ 0.2
4,GGWG,≤ 0.2
5,HSNS,≤ 0.2
6,QTKP,≤ 0.2
7,RHFK,≤ 0.2
8,RHFR,≤ 0.2
9,RHFC,0.799
10,RHAF,≤ 0.2
11,RHAC,0.933
12,RHAR,≤ 0.2
13,QLSE,≤ 0.2
14,TNGD,≤ 0.2
15,RMKA,0.735
16,DMVA,≤ 0.2
17,RMVA,0.611
18,EGMC,≤ 0.2
19,HPGG,≤ 0.2
20,CLLW,≤ 0.2
21,RSDT,0.696
22,RSNT,0.911
23,RSDM,≤ 0.2

row,Variant,one-hybrid fitness for binding parS DNA
1,RCDT,0.813
2,RDDT,≤ 0.2
3,REYT,≤ 0.2
4,REDT,≤ 0.2
5,RPYT,≤ 0.2
6,RPDT,≤ 0.2
7,RSNN,0.445
8,RSNP,≤ 0.2
9,RCYT,0.963
10,SYNF,≤ 0.2
11,QNNL,≤ 0.2
12,QNNR,≤ 0.2
13,VNTR,≤ 0.2
14,TLTC,≤ 0.2
15,VASF,≤ 0.2
16,ARLY,≤ 0.2
17,RENT,≤ 0.2
18,RCNT,0.879
19,RDYT,≤ 0.2
20,RCRT,0.818
21,RERT,0.216
22,RSRT,0.832
23,RSYT,0.846

row,Variant,one-hybrid fitness for binding parS DNA
1,RSRP,≤ 0.2
2,RPNT,≤ 0.2
3,RPRT,≤ 0.2
4,RSRH,0.232
5,SLNY,≤ 0.2
6,EHPE,≤ 0.2
7,LPKC,≤ 0.2
8,QHRW,≤ 0.2
9,TTHM,≤ 0.2
10,QPTM,≤ 0.2
11,YDPM,≤ 0.2
12,GMKG,≤ 0.2
13,RWFS,0.691
14,RWAS,0.876
15,RWFN,≤ 0.2
16,RWFY,≤ 0.2
17,RWAD,≤ 0.2
18,RWAN,0.26
